Screening data: PubChem, National Center for Advancing Translational Sciences (NCATS)
Cycloheximide cs: Cycloheximide Counterscreen for Small Molecule Inhibitors of Shiga Toxin; cell reporter, cycloheximide protein synthesis inhibition counterscreen; max response, %; 300,000 compounds, 12% hits; in the data active = max response mostly above about 13%, no sharp cut-off; inactive = mostly below about 14%; note: read at 38.3 µM for the half of the compounds with a filed dose
Pf growth 96h: Primary qHTS for delayed death inhibitors of the malarial parasite plastid, 96 hour incubation. P. falciparum luciferase reporter growth, 96 h. Potency, µM (top dose mostly 28.7 µM), usual class: inhibitors. 320,000 compounds, 6.9% hits. AID 504834, 2011
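Two parasite generations (96 h, 37 C, 5% CO2) of compound exposure in infected erythrocytes (0.05% parasitemia, 2% hematocrit). Luciferase-reporter P. falciparum; decreased luminescence indicates inhibited growth, aimed at apicoplast-acting delayed death.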
Pf growth 48h: Primary qHTS for delayed death inhibitors of the malarial parasite plastid, 48 hour incubation; Potency, µM (titrated, usually from 28.7 µM), actives largely listed as inhibitors; 310,000 compounds, 5.9% hits; P. falciparum luciferase growth in erythrocytes, 48 h
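Growth was read as firefly luciferase luminescence after a 48 h, 37 C, 5% CO2 exposure of compounds to reporter-bearing P. falciparum cultures (0.1% parasitemia, 2% hematocrit final) in Albumax-supplemented RPMI 1640.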
Shiga toxin inh: A qHTS for Small Molecule Inhibitors of Shiga Toxin | AID 2315, 2010 | 290,000 compounds, 9.2% hits | inhibition, % at 38.7 µM | Vero cells, Shiga toxin protein synthesis inhibition reporter; in the data active = inhibition mostly above about 28%, no sharp cut-off; inactive = mostly below about 43%
Numbers stand for hits; 0 = inactive; ? = inconclusive; - = no result given. This is a sample that favours compounds with a hit; in the whole collection about 21% have one here. Unless noted, calls come from the whole dose curve; as a rule, active = well fitted inhibition curve with a large enough effect; inconclusive = small, poorly fitted or top-dose-only effect, or another doubt; inactive = no such curve, though single readings can be large or run the other way.

SMILES	Cycloheximide cs	Pf growth 96h	Pf growth 48h	Shiga toxin inh
Cc1nn(-c2ccccc2)c(Cl)c1/C=C1\C(=O)N(C)C(=S)N1C	0	13µM	?	0
COc1ccc(OC)c(-c2csc(NC(=O)C3COc4ccccc4O3)n2)c1 (stereo not given)	0	0	0	0
CCN(C(=O)COc1cccc2cccnc12)C1CCS(=O)(=O)C1 (stereo not given)	0	0	0	0
CCOc1ccc(Cl)cc1S(=O)(=O)N1CCC(C(=O)NCC2CCCO2)CC1 (stereo not given)	0	0	0	0
O=S(=O)(Nc1ccccc1C(F)(F)F)c1ccc(-c2ccccn2)s1	0	0	0	0
CCOC(=O)C1=C(c2ccccc2)NC(=S)NC1c1cc([N+](=O)[O-])ccc1OC (stereo not given)	0	0	12µM	0
O=C(O)c1cccnc1Sc1ccc(Br)cc1	0	0	0	0
CCOC(CNC(=O)c1cccn2c(=O)c3c(C)c(C)sc3nc12)OCC	0	13µM	6.6µM	0
O=C(NCc1cn2ccccc2n1)c1ccc(Br)o1	0	0	0	0
N#Cc1cccc(NC(=O)CN2C(=O)NC3(CCCCCC3)C2=O)c1	-	?	0	-
Cc1ccc2nc(/C(C#N)=C\c3ccc(N4CCOCC4)o3)[nH]c2c1	46	?	0	47
O=C(CC1C(=O)NCCN1Cc1c(F)cccc1Cl)NC1CCCC1 (stereo not given)	0	?	0	0
COC(=O)C1=C(c2ccc(F)cc2OCc2ccccc2)C[C@@H]2CC[C@H]1N2C(=O)NCc1ccccc1	-	4.1µM	9.3µM	-
O=C(Nc1ccc(-c2nc3cccnc3s2)cc1)c1ccc(Br)o1	47.0	?	?	52.6
Cc1c(C#N)c(NC(=O)CCl)n(Cc2cccs2)c1C	0	3.3µM	10µM	0
COC(=O)C1=C(c2ccc(F)cc2F)C[C@@H]2CC[C@H]1N2C(=O)N1CCCCC1	-	0	?	-
CC1CCCC(NC(=O)CN2CCN(S(=O)(=O)c3cccs3)CC2)C1C (stereo not given)	-	0	?	-
CC(=O)c1sc(NC(=O)CSCc2c(C)noc2C)nc1-c1ccccc1	-	?	10µM	-
COc1ccc(OC)c(C(=O)COC(=O)c2ccccc2O)c1	15.6	0	0	110.3
O=P(Oc1ccccc1)(Oc1ccccc1)C(Nc1ccccc1)c1ccccc1 (stereo not given)	0	1.7µM	?	0
CCN(Cc1ccncc1)Cc1ccc(Br)cc1	0	?	?	0
CCOC(=O)N1CCC(NCc2c(C(=O)N(C)Cc3ccccc3)nc3ccccn23)CC1	0	?	?	0
COc1ccc2nc(NC(=O)C3COc4ccccc4O3)sc2c1 (stereo not given)	30	0	-	77
O=C(NCc1ccncc1)C1CCN(S(=O)(=O)c2ccc(Cl)c(C(F)(F)F)c2)CC1	-	0	?	-
COc1ccc2cc1Oc1ccc(cc1)C[C@H]1c3cc(c(OC)cc3CCN1C)Oc1c(OC)c(OC)cc3c1[C@H](C2)N(C)CC3	0	2.1µM	2.1µM	0
SMILES	Cycloheximide cs	Pf growth 96h	Pf growth 48h	Shiga toxin inh
O=c1c2cccc(Cl)c2nc2n1Cc1ccccc1-2	18	0	0	0
Cc1ccc(-n2nc(C)c(/C=N/NC(=O)c3cccnc3)c2Cl)cc1	0	0	?	0
Cc1cc(C)c(OCC(=O)OCC(=O)N2c3ccccc3CC2C)c(C)c1 (stereo not given)	-	0	0	-
COC(=O)C1=C(c2ccc(F)cc2OCc2ccccc2)C[C@@H]2CC[C@H]1N2C(=O)NCc1ccc2c(c1)OCO2	-	?	2.9µM	-
COc1ccc2cc1Oc1ccc(cc1)C[C@H]1c3c(cc4c(c3Oc3cc5c(cc3OC)CCN(C)[C@@H]5C2)OCO4)CCN1C	0	1.5µM	1.9µM	0
CCCOc1ccc(C(=O)Nc2cc(S(=O)(=O)N3CCOCC3)ccc2N2CCOCC2)cc1	-	?	11.7µM	-
COc1cccc2c1Oc1ncccc1N(C(=O)CCC(=O)NCc1cccc(C)c1)C2	0	?	0	0
O=C(Nc1nc(-c2nc3ccccc3s2)cs1)C1COc2ccccc2O1 (stereo not given)	23	0	0	68
COC(=O)C1=C(c2ccc(F)cc2OCc2ccccc2)C[C@@H]2CC[C@H]1N2C(=O)N1CCC(O)CC1	-	?	12µM	-
O=C(CCCSc1nc2ccccc2c(=O)[nH]1)c1ccc(F)cc1	0	0	0	0
CC(C)CCNS(=O)(=O)c1cc2c3c(c1)CCN3C(=O)CC2	0	0	0	0
S=C(NCCCN1CCOCC1)Nc1ccc(Cl)cc1Cl	0	0	0	0
CC1(CCc2ccc3c(c2)OCO3)NCCc2c1[nH]c1ccccc21 (stereo not given)	0	?	10µM	0
CCOC(=O)c1cc(S(=O)(=O)N2CCCC2)cn1C	0	0	0	0
Cc1ccc(NN2C(=O)C=C(c3ccccc3)C2=O)cc1	0	0	?	0
Cc1c(C#N)c(NC(=O)CCl)n(Cc2ccc(F)cc2)c1C	0	?	?	0
CN(C)S(=O)(=O)c1ccc(-c2cn3ccccc3n2)cc1	35	0	-	65
C[N+]12CCC(CC1)C(C(O)(c1cccc(Cl)c1)c1cccc(Cl)c1)C2 (stereo not given)	0	2.9µM	13µM	0
CC(Cc1ccccc1Sc1ccccc1O)N(C)C (stereo not given)	0	3.7µM	-	0
Cc1nn(-c2ccccc2)c(Cl)c1/C=N/NC(=O)c1[nH]ncc1Br	29	0	0	45
c1ccc(Sc2cnc3ccccc3n2)cc1	64	0	0	108
O=C(O)CSc1cnc2ccccc2n1	0	0	-	0
O=C(CCN1C(=O)c2ccccc2S1(=O)=O)NCc1ccccc1Cl	-	0	0	-
Cc1[nH]n(-c2ccccc2)c(=O)c1/C=N/NC(=O)c1ccccc1F	25	2.3µM	-	64
COc1ccc(Cc2nnc(NC(=O)c3ccccc3)s2)cc1OC	0	0	0	0
SMILES	Cycloheximide cs	Pf growth 96h	Pf growth 48h	Shiga toxin inh
Cc1ccc(-c2n[nH]c(=S)nc2-c2ccc(C)cc2)cc1	0	0	0	0
CC(=O)c1cccc(NC(=O)COC(=O)c2cccs2)c1	59	0	0	69
COC(=O)C1=C(c2ccc(F)cc2OCc2ccccc2)C[C@@H]2CC[C@H]1N2C(=O)NCCCOC(C)C	-	?	9.3µM	-
CCOC(=O)c1sc(NC(=O)CSCc2c(C)noc2C)nc1C	-	?	10µM	-
CC(O)CC(C)O (stereo not given)	-	0	0	-
COC(=O)C1=C(c2ccc(OC)c(OC)c2)C[C@@H]2CC[C@H]1N2C(=O)NCCO	-	0	0	-
Cc1nn(-c2ccccc2)c(Cl)c1/C=N/NC(=O)c1ccn[nH]1	21	0	0	0
C=CCn1c2[n+](c3ccccc3c1=O)CCCCC2	0	0	0	0
CC1(C(=O)NCC2CCCO2)Oc2cccnc2NC1=O (stereo not given)	0	?	0	0
